# In PubChem BioAssay AID2315 (National Center for Advancing Translational Sciences (NCATS), 2010):
# Screen size: about 290,000 compounds; about 27,000 (9.3%) were called active. What follows is part of a selection rich in actives, with near analogues and random picks from the rest. Values without a mark were called inactive. Rule as the data show it: active = inhibition mostly above about 28% (no sharp cut-off); inactive = mostly below about 43%.
# Test: A qHTS for Small Molecule Inhibitors of Shiga Toxin; also: 0% is about no effect
# Conditions: Vero cells, Shiga toxin protein synthesis inhibition reporter; at 38.7 µM, active compounds read high
row,SMILES,inhibition
1,COc1cc(NC(=O)CN2C(=O)NC(C)(c3ccc(OC(F)F)cc3)C2=O)cc(OC)c1OC (configuration not stated),-3.05%
2,CC1CCCC(NC(=O)CN2CCN(Cc3ccc(Cl)cc3)C2=O)C1C (configuration not stated),-12.5%
3,COc1ccc(OC)c(NC(=O)c2ccc3c(c2)CCN3S(C)(=O)=O)c1,-5.31%
4,CCc1c(C)sc(NC(=O)c2cccs2)c1C(N)=O,107% (active)
5,Cc1ccccc1OCC(=O)NCC(=O)OCC(=O)c1ccc2ccccc2c1,12.1%
6,O=C(Nc1ccc(NC(=O)c2ccco2)c(Cl)c1)c1cccc([N+](=O)[O-])c1,15.6%
7,CCOCCCNC(=O)c1cc2c(=O)n3ccccc3nc2s1,74.5% (active)
8,O=[N+]([O-])c1ccc(N2CCN(c3ccc(F)cc3)CC2)cn1,20.3%
9,O=C(Nc1ccc(S(=O)(=O)Nc2ccccn2)cc1)c1ccccc1,-16.3%
10,CCc1c(C)c2ccc(OC3CCCCC3=O)cc2oc1=O (configuration not stated),28%
11,CCCc1cc(=O)[nH]c(SCC(=O)N2C(C)CCCC2C)n1 (configuration not stated),1.9%
12,Cc1ccc(N(CC(=O)NC2CCCCC2)C(=O)CCCC(=O)Nc2ccccn2)c(C)c1,-5.94%
13,COC(=O)c1[nH]c2ccccc2c1NC(=O)CN1CCCc2ccccc21,25.1%
14,O=C(c1ccco1)N1CCN(C(=O)c2ccc(COc3ccc(F)cc3)o2)CC1,2.42%
15,Cc1ccc(CN(CC(=O)NCC2CCCO2)S(=O)(=O)c2ccc(C)cc2)cc1 (configuration not stated),-7.48%
16,CC(Oc1cccc(NC(=O)c2cccs2)c1)C(=O)c1ccccc1 (configuration not stated),36.4%
17,COC(=O)c1ccc(CSc2nncn2C)cc1,177% (active)
18,COc1cc(/C=C/C(=O)OCC(=O)Nc2cccc(Oc3ccccc3)c2)ccc1O,51.6% (active)
19,CCc1nc(N2CCN(C(C)=O)CC2)c2c3c(sc2n1)CCCC3,-5.44%

row,SMILES,inhibition
1,O=C(CSc1ccc(-c2ccccn2)nn1)Nc1ccccc1,47% (active)
2,COc1ccc(-c2nn(-c3ccccc3)cc2C(=O)Nc2nc(CC(C)=O)ns2)cc1,-2.47%
3,CC(/C=N/NC(=O)c1ccncc1)=C\c1ccco1,27%
4,O=C(Nc1nnc(SCc2ccc(Cl)cc2Cl)s1)C1COc2ccccc2O1 (configuration not stated),-4.34%
5,O=C(NCCc1ccccc1)C(=O)NCC1OCCN1S(=O)(=O)c1cccs1 (configuration not stated),15.4%
6,COc1cc(CNCc2ccc3c(c2)OCO3)c([N+](=O)[O-])cc1OC,16.9%
7,O=C(Nc1ccccc1N1CCOCC1)c1ccc(OCc2cscn2)cc1,3.77%
8,Cc1cc(/C=C2/NC(=O)NC2=O)c(C)n1-c1cccnc1,44.4%
9,CN(Cc1ccccc1)C(=O)c1ccc(COc2ccccc2)cc1,12.4%
10,Cc1ccc(C)c(N2CCN(C(=O)CCCCCn3c(=S)[nH]c4ccc(N5CCOCC5)cc4c3=O)CC2)c1,1.81%
11,CCOC(=O)c1c(S(=O)(=O)NCC(=O)Nc2ccc(C)cc2)c(C)n(C)c1C,-5.73%
12,C=CCOc1cccc(C2NC(=O)c3ccccc3O2)c1 (configuration not stated),5.66%
13,COc1ccc(-c2csc(NC(=O)COC(=O)Cc3ccc(Cl)cc3Cl)n2)cc1,64% (active)
14,CCCCc1ccc(NC(=S)N2CCCC(CO)C2)cc1 (configuration not stated),87.2% (active)
15,CCOc1ccc(NC(=O)[C@H](C)NC(=O)C2CC(=O)N(c3ccc(OC)cc3)C2)cc1 (some centres not stated),-4.28%
16,CCOC(=O)C1(CCOc2ccccc2)CCN(Cc2cc(OC)c(O)cc2Cl)CC1,21.9%
17,Cc1ccc(NC(=O)Cn2nnc(C(=O)NCc3ccco3)c2N)c(C)c1,-2.94%
18,O=C(Nc1cc(C(F)(F)F)ccc1Cl)c1cc(C2CC2)on1,-4.26%
19,COC(=O)C1=C(O)/C(=C/c2ccc(OCC(=O)Nc3ccccc3)cc2)N=C1C,-18.9%

row,SMILES,inhibition
1,COc1ccc(CCC(C)N2CCc3ccccc3C2)cc1 (configuration not stated),-6.15%
2,O=C(CNc1cccc(S(=O)(=O)N2CCCCC2)c1)Nc1ccccc1F,-9.02%
3,Cc1ccc([N+](=O)[O-])cc1S(=O)(=O)N1CCCN(C)CC1,-3.46%
4,CCS(=O)(=O)N1Cc2ccccc2CC1C(=O)Nc1ccc(OC)cc1OC (configuration not stated),24.9%
5,CC(C)(c1ccccc1)c1ccc(OCCN2CCCC2)cc1,-9.76%
6,O=C(NCc1ccc(Cl)cc1)C1CCN(S(=O)(=O)c2cccs2)CC1,4.43%
7,Cc1cc(C)cc(NC(=O)CSc2ccccc2)c1,29.4%
8,COc1ccc(C(=O)Nc2ccc3c(c2)OCO3)cc1OC,99% (active)
9,Cc1ccccc1C1=NC(C(F)(F)F)(C(F)(F)F)c2c(n(-c3ccc(F)cc3)c(=O)[nH]c2=O)N1,2.62%
10,CC(=O)N[C@@H](C)C(=O)N1CCC(n2nccc2NC(=O)CCCc2ccccc2)CC1,57.5% (active)
11,O=C(Cc1csc(Nc2nc(=S)[nH]c3ccccc23)n1)NCCCN1CCN(c2cccc(Cl)c2)CC1,15.7%
12,CCOc1ccc(NC(=O)Nc2ccc(N(C)C(C)=O)cc2)cc1,73.9% (active)
13,Cc1ccnc(NC(=O)C2CCN(S(=O)(=O)c3c(C)c(C)cc(C)c3C)CC2)c1,8.68%
14,COc1ccc(C(=O)N(C)CC(O)c2ccccc2)cc1OC1CCN(C(C)=O)CC1 (configuration not stated),-21%
15,CCc1ccc(NC(=O)COC(=O)c2cccs2)cc1,51.4% (active)
16,Cc1ccc(Nc2ncnc3c2cnn3C)c(C)c1,2.4%
17,CC(OC(=O)c1ccccc1N1C(=O)C2C3CCC(C3)C2C1=O)C(=O)c1ccccc1 (configuration not stated),5.16%
18,COc1ccc(N=Nc2c(-c3ccc(OC)cc3)[nH]oc2=O)cc1,-1.4%
19,O=C(Oc1ccccc1C(=S)N1CCCCC1)c1cc([N+](=O)[O-])cc([N+](=O)[O-])c1,13%
